Screening data as filed in PubChem.
Gal4-VP16 FLuc: VP16 counterscreen qHTS for inhibitors of ROR gamma transcriptional activity; actives 3.5% (n = 310,000); Potency, µM (titrated, usually from 53.6 µM), usual class: inhibitors; Drosophila S2 Gal4-VP16 UAS-luciferase, luminescence, 20 h;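 also: Gal4-VP16 expression switched on by copper sulfate through the metallothionein promoter; nearly all actives have a fitted effect of over 50% in size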
KinaseGlo FLuc: Counterscreen for Luciferase (Kinase-Glo TM) Inhibition | Potency, µM (series often up to 38.3 µM), hits mostly inhibitors | Luciferin 4-monooxygenase (Photuris pensylvanica), Q27757 | Kinase-Glo luciferase, ATP luminescence, 8 min | actives 0.28% (n = 200,000); also: nearly all actives have a fitted effect of over 60% in size
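Recombinant Kinase-Glo luciferase, 10 uM ATP (linear range), luciferin; imidazole pH 7.2 / KCl / MgCl2 / Tween / BSA buffer; 8 min RT; luminescence.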
RORg inh: qHTS for inhibitors of ROR gamma transcriptional activity; Nuclear receptor ROR-gamma (Mus musculus), P51450; Potency, µM (doses to about 53.6 µM), usual class: inhibitors; Drosophila S2 Gal4-RORgamma UAS-luciferase reporter, 20 h; actives 5.4% (n = 310,000); also: nearly all actives have a fitted effect of over 60% in size
Target sequence (P51450 whole entry, looked up, the tested form may be a part): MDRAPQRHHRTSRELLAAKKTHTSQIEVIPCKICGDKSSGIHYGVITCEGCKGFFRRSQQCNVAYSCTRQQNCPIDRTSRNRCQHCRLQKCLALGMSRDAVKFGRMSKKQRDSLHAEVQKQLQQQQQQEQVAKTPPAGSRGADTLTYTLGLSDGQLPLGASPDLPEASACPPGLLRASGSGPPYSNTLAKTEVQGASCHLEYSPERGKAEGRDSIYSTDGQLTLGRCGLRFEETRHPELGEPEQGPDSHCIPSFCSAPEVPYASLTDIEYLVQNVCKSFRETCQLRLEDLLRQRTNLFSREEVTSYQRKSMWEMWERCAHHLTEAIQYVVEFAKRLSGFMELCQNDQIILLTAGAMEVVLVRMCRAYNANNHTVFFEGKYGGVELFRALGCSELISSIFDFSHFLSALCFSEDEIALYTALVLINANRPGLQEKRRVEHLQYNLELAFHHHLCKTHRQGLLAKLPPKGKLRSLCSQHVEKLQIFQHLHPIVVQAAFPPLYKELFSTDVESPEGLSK
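Luciferase reporter read in Schneider cells carrying Gal4-RORγ (mouse) and UAS-Photinus luciferase; cells given compound 1 h before 700 uM copper sulfate induction, then incubated 20 h at ambient temperature.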
Each line names hits and unclear results; the compound was inactive in the other large screens. Only some compounds are listed: those with a hit (about 6.2% of all), similar ones and a draw of the others. Calls follow the shape of the dose curve; as a rule, active = well fitted curve in the direction sought with a large enough effect; inconclusive = small, poorly fitted or top-dose-only effect, or another doubt; inactive = no such curve, though single readings can be large; an effect the other way counts as inactive or inconclusive.

Cc1ccc(C(=O)NCC(=O)OCC(=O)Nc2ncc(C(F)(F)F)cc2Cl)cc1	none
Cc1cccc(N2C(=O)c3cccc4c(N(C)CCO)ccc(c34)C2=O)c1	RORg inh 1.3µM
CC(=O)N1CCN(CC(=O)Nc2c(Cl)ccc(C)c2Cl)CC1	none
CCOc1ccc(S(=O)(=O)N2CCC(C(=O)NCCc3ccccc3)CC2)cc1	none (no result: KinaseGlo FLuc)
COc1ccc(C(=O)N2CCC3(CC2)CN(C(=O)NC(C)C)C3)cc1	none
O=C(N/N=C/c1cccc(Oc2ccccc2)c1)c1cccc(Br)c1	Gal4-VP16 FLuc inconclusive, RORg inh 10µM
CCCOc1cccc(OCC(=O)Nc2nc3ccccc3[nH]2)c1	Gal4-VP16 FLuc inconclusive, RORg inh 10µM
Cc1ccccc1-c1cccc(CN2CCN(C)C(CCO)C2)c1 (stereo unspecified)	none (no result: KinaseGlo FLuc)
COc1ccc(OC)c(Cc2nnc(CCC(=O)N3CCCCC3c3nccs3)o2)c1 (stereo unspecified)	none
COc1ccc(/C(C)=N/NC(=O)c2ccccc2OCc2ccccc2)c(OC)c1	none
CN(CC(=O)Nc1cccc(F)c1)C(=O)/C=C/c1ccc2ccccc2n1	none (no result: KinaseGlo FLuc)
Cc1[nH]c2c(C)ccc(C)c2c1CC(=O)O	none (no result: Gal4-VP16 FLuc, RORg inh)
O=C(Nc1nc2c(s1)CN(Cc1ccccc1)CC2)c1cccc(S(=O)(=O)N2CCc3ccccc32)c1	none
CCCN(CCC)S(=O)(=O)c1ccc(C(=O)Nc2nnc(COC)o2)cc1	Gal4-VP16 FLuc 2.2µM, RORg inh 0.56µM
O=C(Nc1nc2c(s1)CCCC2)c1ccc(S(=O)(=O)N2CCCc3ccccc32)cc1	Gal4-VP16 FLuc inconclusive, RORg inh 11µM
CCn1c(C)nc2cc(-c3nc4n(n3)Cc3ccccc3-4)ccc21	Gal4-VP16 FLuc 0.0447µM, KinaseGlo FLuc 2.24µM, RORg inh 0.891µM
NCCNCCN	none (no result: KinaseGlo FLuc)
CC(=O)Nc1nc(NC(=O)/C=C/c2ccccc2)n(-c2ccccc2)n1	Gal4-VP16 FLuc 0.89µM, RORg inh 0.28µM
OCc1cn(-c2ccccc2)nc1-c1cc2ccccc2o1	Gal4-VP16 FLuc 11.2µM, RORg inh inconclusive
Cc1ccc(N2CN(CCC3=CCCCC3)CNC2=S)cc1	Gal4-VP16 FLuc 6.3µM, RORg inh 0.56µM (no result: KinaseGlo FLuc)
COc1ccc(-n2cnnc2SCC(=O)c2ccc(S(=O)(=O)N3CCOCC3)cc2)cc1	Gal4-VP16 FLuc 20µM, RORg inh inconclusive
O=C(Nc1ccc2ccccc2c1)c1ccc(Cl)cc1Cl	Gal4-VP16 FLuc inconclusive, RORg inh 7.94µM (no result: KinaseGlo FLuc)
CCc1nnc(NC(=O)CSc2nc(-c3ccccc3)cc(-c3ccc(OC)cc3)c2C#N)s1	none
N#Cc1c(-c2ccc(Br)cc2)cc(-c2cccnc2)nc1N	none
CCCOc1ccc(C(=O)CCC(=O)OCC(=O)N(C)c2c(N)n(Cc3ccccc3)c(=O)[nH]c2=O)cc1	none (no result: KinaseGlo FLuc)
CCc1ccc(NCc2nc3ccccc3c(=O)[nH]2)cc1	Gal4-VP16 FLuc inconclusive, RORg inh inconclusive
O=C(c1ccc2c(=O)n(Cc3ccccc3)c(=S)[nH]c2c1)N1CCCC1	Gal4-VP16 FLuc inconclusive, RORg inh 11µM (no result: KinaseGlo FLuc)
C=CCSc1nsc(NC(=O)Nc2ccc(F)cc2)n1	Gal4-VP16 FLuc 3.55µM, RORg inh inconclusive (no result: KinaseGlo FLuc)
O=C(O)/C=C/c1ccc(-c2cccc(C(F)(F)F)c2)o1	none (no result: KinaseGlo FLuc)
CC1(C)OC2C(CO)OC(n3cnc4c(=O)[nH]c(N)nc43)C2O1 (stereo unspecified)	none
CCCC[C@@H]1CNC(=S)N1CC1CCCCC1	Gal4-VP16 FLuc 6.3µM, RORg inh 1.4µM (no result: KinaseGlo FLuc)
O=[N+]([O-])c1cc(Cl)ccc1Sc1cccc2cccnc12	none
Cc1nn(-c2ccc(Cl)cc2)c(=O)c2c(C)noc12	none (no result: KinaseGlo FLuc)
O=C(CCS(=O)(=O)c1ccccc1)Nc1nc2cc3c(cc2s1)OCO3	Gal4-VP16 FLuc inconclusive (no result: KinaseGlo FLuc)
O=C1CC[C@@H](CN(Cc2ccccn2)Cc2nc(Cc3cccc(C(F)(F)F)c3)no2)N1	none
CCc1nnc(NC(=O)CSc2nccn2-c2ccccc2)s1	none
COc1ccnc(CSC(N)=Nc2ccccc2C(F)(F)F)c1	RORg inh inconclusive
Fc1ccc(Nc2nc3ccccc3s2)cc1	none
COc1cc(OC)cc(C(=O)N2CC(=O)Nc3ccccc32)c1	none (no result: KinaseGlo FLuc)
Cc1ccc(C(=O)NC(=S)N2CC(C)OC(C)C2)cc1[N+](=O)[O-] (stereo unspecified)	Gal4-VP16 FLuc 0.708µM, RORg inh 0.398µM
NC(=O)CC(NC(=O)c1ccc(Br)cc1)c1ccc(N2CCN(c3ccccc3)CC2)c([N+](=O)[O-])c1 (stereo unspecified)	RORg inh inconclusive (no result: KinaseGlo FLuc)
Cc1ccc(NC(=S)NCCc2c[nH]c3ccccc23)cc1	Gal4-VP16 FLuc 20µM, RORg inh 7.9µM
O=C(CSc1cccc2cccnc12)OCC(=O)c1ccc(Br)cc1	none
O=C(N/N=C/c1cn(-c2ccccc2)nc1-c1ccc(F)cc1)c1ccc2c(c1)OCO2	Gal4-VP16 FLuc inconclusive, RORg inh 2.24µM
COc1ccc(-n2nc3c(c2NC(=O)c2ccc(S(=O)(=O)N4CCOCC4)cc2)CS(=O)C3)cc1 (stereo unspecified)	none
CCN1CCN(CC(=O)Nc2ccc(N(C)C)cc2)CC1	none (no result: KinaseGlo FLuc)
CCOC(=O)c1ccc(NC(=S)NC(=O)C2CCCC2)cc1	Gal4-VP16 FLuc 7.08µM, RORg inh 7.08µM (no result: KinaseGlo FLuc)
CCOC(=O)C1=C(C)NC(=S)NC1c1ccc(-c2cccc(Cl)c2C)o1 (stereo unspecified)	Gal4-VP16 FLuc 8.9µM, RORg inh 4µM
N=c1c2ccccc2nnn1-c1cccc(C(F)(F)F)c1	none
Cc1ccn2c(NC(C)(C)C)c(-c3cccs3)nc2c1	RORg inh 11µM
C/C(=N/NC(=O)c1sc(NS(=O)(=O)c2ccccc2)nc1C)c1sc(N)nc1C	none (no result: KinaseGlo FLuc)
O=c1c2cc(F)ccc2[nH]c(=S)n1CCCN1CCOCC1	Gal4-VP16 FLuc inconclusive, RORg inh 11µM
CNCC(O)Cn1c(C(F)(F)F)nc2ccccc21 (stereo unspecified)	none
CCOC(=O)c1c(NC(=O)C2CCCO2)sc(C(N)=O)c1C (stereo unspecified)	none
CCOc1ccc(C(=O)NCCC(=O)NCCCC(=O)O)cc1	none
CCN(Cc1ccccc1)S(=O)(=O)c1ccc(F)cc1	none (no result: KinaseGlo FLuc)
O=C(NCC1OCCCN1S(=O)(=O)c1cc(F)ccc1F)C(=O)NC1CCCCCC1 (stereo unspecified)	none
O=S(=O)(Nc1cccc(-c2ccc(N3CCCCCC3)nn2)c1)c1ccc(C(F)(F)F)cc1	none (no result: KinaseGlo FLuc)
CCC(=O)NC(=S)Nc1cccc(-c2nc3ncccc3o2)c1	RORg inh 12.6µM
NC(=S)N/N=C/C=C/c1ccccc1	Gal4-VP16 FLuc inconclusive, RORg inh 2µM
CCOC(=O)c1c(NC(=O)CNCCO)sc(C)c1C	RORg inh inconclusive (no result: KinaseGlo FLuc)
